# Source: PubChem (National Center for Advancing Translational Sciences (NCATS))
# ERG-DNA inh – inhibitors of human ERG Ets domain-DNA interaction; P11308; fluorescence polarization, His-ERG Ets domain / labelled DNA; Potency, µM (titrated, usually from 76.9 µM), without a hit: at the top dose FP activity, negative = inhibition, usual class: inhibitors; 0.028% of 370,000 active; AID 624246; active means well fitted inhibition curve with a large enough effect in the polarisation, with a control signal flat; inconclusive means small, poorly fitted or top-dose-only effect, or effect the other way, or a change in a side signal; inactive means no such curve, though single readings can be large or run the other way; the % refers to the polarisation;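 further: polarization taken with two DNA probes labelled with fluorescein and Texas red; potency means the concentration at half of the fitted maximal effect; % of control where 0% means no effect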
#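 His-tagged ERG Ets domain (1 uM in the protein solution; 300mM KCl, 50mM Tris-HCl, 1mM EDTA, 1mM DTT, pH 7.5) received compound, then a probe mix of 5 nM fluorescein-DNA and 100nM Texas-615-DNA. Fluorescence polarization was read for both dyes.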
# Nrf2 block – Nrf2 pathway inhibition; 2.1% of 360,000 active; Potency, µM (top dose mostly 46 µM), inactives show at the highest dose activity change, negative = inhibition, actives largely listed as inhibitors; A549 ARE-Fluc reporter, luciferase luminescence, 18-24 h; further: potency means the concentration at half of the fitted maximal effect; on the % scale 0 is the no-effect control and ±100 the full control effect; nearly all actives have a fitted effect of over 60% in size
#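 A549 ARE_Fluc cells, 5000/well, 5% FBS OPTI-MEM; compounds in dose-response, 18-24 h at 37 °C/5% CO2; CellTiter-Fluor viability read (Ex 405/Em 525), then BugLite luciferase luminescence = Nrf2 activity.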
# Nrf2 ARE act – activates Nrf2 signaling; AREc32 ARE-luciferase reporter (MCF7-derived line), luminescence, 24 h; Potency, µM (series often up to 46.1 µM), without a hit: at the highest dose activation, hits mostly activators; 0.31% of 410,000 active; AID 624171; further: potency means the concentration at half of the fitted maximal effect; % of control where 0% means no effect; nearly all actives have a fitted effect of over 65% in size
#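 Luciferase luminescence (Steady-Glo, 30 min at room temperature) served as the read-out of ARE activation in AREc32 cells treated with compounds for 24 hr at 37 deg C.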
# LDHA inh – inhibitors of human lactate dehydrogenase A; P00338; purified LDHA, NADH/diaphorase-resazurin fluorescence; active compounds read low; activity change, % (values are at about 110 or 230 µM); 0.15% of 480,000 active; in the data active means activity change below about -30%; inconclusive means mostly about -25% to -30%;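 further: plate controls were DMSO wells for no effect and wells without enzyme for full effect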
#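 LDH5 2 nM; NADH 0.06 mM, pyruvate 0.2 mM; 200 mM Tris pH 7.4, EDTA, Tween-20; 5 min RT. Detection: diaphorase 0.133 mg/mL + resazurin 37 µM, fluorescence ex540/em590 at 0 and 20 min; normalized to enzyme-free and DMSO wells.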
# 12-LOX inh – blocks human arachidonate 12S-lipoxygenase | purified 12hLO, xylenol orange hydroperoxide absorbance | Potency, µM (titrated, usually from 108 µM), for the others: at the highest dose activity change, negative = inhibition, actives largely listed as inhibitors | 1.1% of 580,000 active; further: potency means the concentration at half of the fitted maximal effect; on the % scale 0 is the no-effect control and ±100 the full control effect
# Target sequence (P18054 whole entry, looked up): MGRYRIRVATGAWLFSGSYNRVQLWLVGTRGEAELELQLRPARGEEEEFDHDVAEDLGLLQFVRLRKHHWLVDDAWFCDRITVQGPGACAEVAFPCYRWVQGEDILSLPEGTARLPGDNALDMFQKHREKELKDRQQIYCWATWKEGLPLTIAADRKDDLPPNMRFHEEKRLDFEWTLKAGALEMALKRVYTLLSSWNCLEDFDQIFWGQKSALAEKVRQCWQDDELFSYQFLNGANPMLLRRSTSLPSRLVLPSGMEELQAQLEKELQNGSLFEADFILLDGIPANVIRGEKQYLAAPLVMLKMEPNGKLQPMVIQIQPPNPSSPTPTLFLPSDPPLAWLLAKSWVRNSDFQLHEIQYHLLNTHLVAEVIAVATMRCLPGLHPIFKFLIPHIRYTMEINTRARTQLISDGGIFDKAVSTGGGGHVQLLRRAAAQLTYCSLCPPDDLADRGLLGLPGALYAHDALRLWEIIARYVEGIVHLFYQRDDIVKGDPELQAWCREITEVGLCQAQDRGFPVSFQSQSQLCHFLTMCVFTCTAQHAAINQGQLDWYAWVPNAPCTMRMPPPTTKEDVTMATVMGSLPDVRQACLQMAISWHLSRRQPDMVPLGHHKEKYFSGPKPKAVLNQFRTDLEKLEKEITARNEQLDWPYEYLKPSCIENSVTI
#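 Purified human 12hLO (150 nM final) in 25 mM Hepes, 0.01% Triton X-100, pH 7.0 was preincubated 15 min at room temperature with compound. Then 40 uM arachidonic acid was added, 30 min. Hydroperoxide was read by Fe-XO absorbance ratio 573/405 nm.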
# A549 viability – kills or reduces viability of A549 cells in Nrf2 counter-screen. 0.16% of 390,000 active. Potency, µM (titrated, usually from 46 µM), for the others: at the top dose activity change, negative = cytotoxicity, actives largely listed as inhibitors. A549 ARE-Fluc cells, CellTiter-Fluor viability, 18-24 h; further: potency means the concentration at half of the fitted maximal effect; on the % scale 0 is the no-effect control and ±100 the full control effect
#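 Cytotoxicity counterscreen: CellTiter-Fluor fluorescence was measured in A549 ARE_Fluc cells after 18-24 h of compound exposure in a concentration series. The subsequent BugLite luminescent read reports ARE-luciferase activity.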
# Starred values were filed as active, the others as inactive; ? = inconclusive; . = not tested or not shown; ! = not active in a repeat; [ ] = another dose, or the depositor's remark. Hits are enriched below; roughly 2.7% of the tested compounds scored in any of these assays. Unless noted, the call rests on the fitted dose curve; in most records, active means well fitted curve in the direction sought with a large enough effect; inconclusive means small, poorly fitted or top-dose-only effect, or another doubt; inactive means no such curve, though single readings can be large; an effect the other way counts as inactive or inconclusive.
SMILES,ERG-DNA inh,Nrf2 block,Nrf2 ARE act,LDHA inh,12-LOX inh,A549 viability
CCCSc1nnc(NC(=O)CSc2sc3c(O)cc(=O)[nH]c3c2C#N)s1,6%,3%,-1%,-2,50µM*,-4%
Cc1cc(C(=O)COc2cccnc2[N+](=O)[O-])c(C)n1-c1ccccc1F,6%,?,-1%,0,23%,18%
CN1CCC(N2CCN(C3CN(Cc4cn(Cc5cccc(C(F)(F)F)c5)nn4)S(=O)(=O)C3)CC2)CC1 (configuration not stated),.,.,-1%,4,5.6µM*,.
O=C(CNC(=S)N(Cc1ccccc1)Cc1ccccc1F)NCc1ccc(Cl)cc1,-2%,26µM*,3%,-1,-21%,?
O=C(Nc1cccc(S(=O)(=O)N2CCCCCC2)c1)C1CCN(C(=O)c2ccc(F)cc2)CC1,-8%,26µM*,0%,-4,?,-4%
O=C(NC(=S)Nc1ccccc1Cl)C1CC1,-1%,?,3%,-17,-27%,3%
COc1ccc(C(=O)Nc2nc(-c3nc4ccccc4s3)cs2)cc1,.,.,.,0,-1%,.
COc1cccc(C2c3cc4c(cc3OC(NNC(N)=O)C2C)OCO4)c1O (configuration not stated),1%,8%,0%,1,16µM*,-5%
Cc1ccc(N2C(=O)C(Cl)=C(N3CCCCCC3)C2=O)c(C)c1,4%,23µM*,-1%,-5,-118%,?
COc1ccc(OC)c2sc(NC(=O)CCS(=O)(=O)c3ccccc3)nc12,-6%,?,5µM*,1,15%,-9%
O=C(NCC(c1cccnc1)N1CCN(c2ccccc2)CC1)OCc1ccccc1 (configuration not stated),.,-20%,0%,-2,25%,-4%
NNc1nc(-c2ccccc2)cc(-c2ccccc2O)n1,-3%,?,0%,-6,-7%,12%
CCN(CC)C(=O)C(Sc1n[nH]c(-c2ccccc2)n1)c1ccccc1 (configuration not stated),.,.,.,-3,-3%,.
Cc1ccc(CN2CC(C(=O)Nc3ccc(C)c(S(=O)(=O)N4CCCCC4)c3)CC2=O)cc1 (configuration not stated),14%,21µM*,0%,5,-13%,?
CCCOc1ccc(C(F)(F)F)cc1N,.,.,.,-2,?,.
COCCn1c(COc2ccc(C(C)(C)c3ccccc3)cc2)n[nH]c1=S,.,.,.,2,16µM*,.
Cc1oc(-c2ccc(F)cc2)cc1-c1nn2c(-c3ccco3)nnc2s1,.,.,.,.,11µM*,.
COc1ccc(/C=C2\OC(=O)c3ccccc32)cc1OC,.,.,.,24,?,.
CCOCCCNC(=O)N[C@H](C(=O)O)C(C)CC (some centres not stated),.,.,.,-4,?,.
CN(CCc1ccncc1)Cc1ccc(C#N)cc1,.,.,.,7,?,.
Cc1cccc(N2CCN(C(=S)NCCc3ccccc3)CC2)c1C,-3%,-3%,-1%,1,?,-4%
COc1ccc(-c2noc([C@@H]3Cc4nc[nH]c4CN3C(=O)Nc3ccccc3)n2)cc1,.,.,.,.,29%[176 µM],.
COc1cc(OC)c(C2CC(=O)N3CN(C)CSC3=C2C#N)cc1OC (configuration not stated),-7%,2%,3%,12,16µM*,-6%
COc1ccc(NC(=O)CCS(=O)(=O)c2cc3c4c(c2)CCN4C(=O)CC3)cc1OC,-1%,12%,0%,-3,?,8%
CC(=O)N(c1cccc(C)c1)c1nc(COc2ccccc2C(N)=O)cs1,.,.,.,-13,?,.
SMILES,ERG-DNA inh,Nrf2 block,Nrf2 ARE act,LDHA inh,12-LOX inh,A549 viability
CC(C)Sc1oc(-c2ccco2)nc1S(=O)(=O)c1ccc(F)cc1,1%,-28%,-1%,3,28µM*!,-4%
COc1ncccc1-c1nnn(-c2ccccc2Br)n1,-19%,29%,?,0,28µM*,2%
Cc1noc2c(NCCCn3ccnc3)cc(-c3ccc(Cl)cc3)nc12,.,.,.,.,15%[176 µM],.
CC(C)(C)C(=O)Nc1ccc2c(c1)C(=O)C(=O)c1ccccc1-2,.,21µM*,.,53,.,?
CCOC(=O)c1c(N)sc(N)c1C(=O)OCC,-8%,12%,3%[9.22 µM],26,50µM*,0%
Cc1nc(-c2cccc(NC(=O)c3ccc(Br)o3)c2)cs1,4%,2%,3%,-1,0%,0%
COc1cc(-c2ccccc2)nc2ccccc12,-11%,5%,16%,-5,19%,-5%
O=C(CCCc1nc2ccccc2s1)NCCc1cccc(F)c1,.,.,.,1,-7%,.
CCOc1cccc2sc(NC(=O)c3ccc(S(=O)(=O)N4CCCCC4)cc3)nc12,-5%,.,0%,-1,45µM*,0%
O=C(Cc1cccs1)NC1CCN(c2cc(C(F)(F)F)ncn2)CC1,.,.,.,.,2%,.
CCCS(=O)(=O)Nc1ccc(N2CCCCC2)c(S(=O)(=O)Nc2ccccc2OC)c1,3%,-5%,1%,-3,32µM*,-18%
Cc1ccc(Cn2c(/C=C/c3ccco3)nc3ccccc32)cc1,-10%,?,?,-4,16µM*,9%
NNC(=O)C1=NOC2COC3(CCN(c4ncccn4)CC3)OCC12 (configuration not stated),-2%,?,-1%,-8,1%,-4%
CCOc1cc(N2CCOCC2)c(OCC)cc1NC(=O)c1cc(-c2ccco2)nc2ccccc12,.,15µM*,4%,6,?,?
Cc1ccc(NCC(=O)Nc2cccc(S(=O)(=O)N(C)C)c2)cc1S(=O)(=O)N1CCCCCC1,9%,8.2µM*,-1%,-1,-10%,?
Clc1cc(-c2ccccc2)nc(-c2ccccc2)n1,0%,-3%,?,1,0%,1%
NC(=O)C(O)(c1ccccc1)c1ccccc1,.,.,.,0,28%,.
Cc1nc2ccccn2c1C(=O)NNS(=O)(=O)c1ccc(C(C)(C)C)cc1,13%,9.2µM*,-1%,6,-11%,-2%
O=c1cc(COc2ncnc3ccccc23)nc2sccn12,2%,6%,0%,-6,0%,0%
Oc1ccc(-c2csc(Nc3ncccn3)n2)cc1O,7%,?,?,15,40µM*,?
